Assay [1] in a line: yeast TOR pathway RPL19A-GFP modulators, primary screen, cell-based, S. cerevisiae, multiplex flow cytometry (AID 1862; in the data active = percent of DMSO control GFP below about 86%;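 also: lower values mimic rapamycin by blocking the RPL19A rise seen in DMSO cells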). The note with it: S. cerevisiae RPL19A-GFP strain, flow cytometry fluorescence, 3 h; at 10 µM; stronger effect = lower value. (In general: In flow cytometry, cells or beads pass a laser one at a time.)
The nature of assay [2]: modulators of MEP2-GFP levels in yeast, primary screen, S. cerevisiae, multiplex flow cytometry (AID 1867;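 active = GFP response, as percent of the DMSO control, above the screen-wide mean plus 3 SD, about 139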;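 also: median GFP channel fluorescence of barcode-gated MEP2-GFP cells measured by flow cytometry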). Particulars: S. cerevisiae MEP2-GFP strain, 3 h, at 10 µM, stronger effect = higher value, 100% means same as DMSO wells.
Assay [3] can be described thus: modulators of CIT2-GFP expression in yeast, primary screen, S. cerevisiae, GFP fusion, multiplex flow cytometry (AID 1870;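 active = percent response above a set limit, the screen-wide mean plus 3 SD, cut at about 130% in these data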;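 also: barcoded CIT2-GFP strain pooled with four other GFP strains with rapamycin as positive control; median GFP fluorescence per well over plate mean of DMSO wells so 100% = DMSO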). Particulars: 3 h, at 10 µM, stronger effect = higher value.
The nature of assay [4]: modulators of LAP4-GFP expression in yeast, primary screen, S. cerevisiae, multiplex flow cytometry (AID 1873;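 active = GFP signal, as percent of the solvent control, above the screen mean plus 3 SD, about 149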). The note with it: 3 h, at 10 µM, stronger effect = higher value.
Assay [5] in a line: modulators of AGP1-GFP expression in yeast TOR pathway, primary screen, cell-based, multiplex flow cytometry, S. cerevisiae (AID 1887;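 active = GFP signal above the screen-wide mean plus 3 SD, that is over about 124.5% of the solvent control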;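 also: AGP1-GFP fusion strain of S. cerevisiae within a five-strain barcoded multiplex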). Particulars: 3 h, at 10 µM, stronger effect = higher value.
Assay [6] in a line: inhibitors of CD8+ T cell-vesicle binding, pilot screen, LFA-1/ICAM-1 modulator project, MLPCN validation set, flow cytometry (AID 2523;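 active = response below a set limit, under 55% cells CD8-positive and vesicle-bound, and CD8 cells' 90th-percentile brightness under 279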;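 as to vesicle binding response: mean PE anti-B7-1 fluorescence of CD8+ cells relative to row control; 100% = QL9-loaded vesicles with DMSO vehicle in the same plate row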). The note with it: 2C mouse CD8+ T cells, at 7 µM, stronger effect = lower value; double positive events: measured here: CD8+/vesicle+ event percentage.
Assay [7] deals with Integrin beta-1 (Homo sapiens) + Integrin alpha-4 (Homo sapiens) (UniProt P13612+P05556). Description: inhibition of HUTS-21 binding to VLA-4, pilot screen, VLA-4 allosteric modulator project, U937 cells, HUTS-21 mAb, flow cytometry, validation set (AID 2674;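 active = inhibition above 50%, about 3 SD of the validation set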;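 also: antibody binding induced by the VLA-4 ligand LDV present at three times its Kd; 0% = LDV ligand with antibody and no compound and 100% = antibody without LDV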). The note with it: HUTS-21 LIBS mAb binding, at 6.7 µM, stronger effect = higher value, binding induced by LDV ligand.
Sequence of Integrin beta-1 (Homo sapiens) + Integrin alpha-4 (Homo sapiens) (P05556 whole entry, looked up): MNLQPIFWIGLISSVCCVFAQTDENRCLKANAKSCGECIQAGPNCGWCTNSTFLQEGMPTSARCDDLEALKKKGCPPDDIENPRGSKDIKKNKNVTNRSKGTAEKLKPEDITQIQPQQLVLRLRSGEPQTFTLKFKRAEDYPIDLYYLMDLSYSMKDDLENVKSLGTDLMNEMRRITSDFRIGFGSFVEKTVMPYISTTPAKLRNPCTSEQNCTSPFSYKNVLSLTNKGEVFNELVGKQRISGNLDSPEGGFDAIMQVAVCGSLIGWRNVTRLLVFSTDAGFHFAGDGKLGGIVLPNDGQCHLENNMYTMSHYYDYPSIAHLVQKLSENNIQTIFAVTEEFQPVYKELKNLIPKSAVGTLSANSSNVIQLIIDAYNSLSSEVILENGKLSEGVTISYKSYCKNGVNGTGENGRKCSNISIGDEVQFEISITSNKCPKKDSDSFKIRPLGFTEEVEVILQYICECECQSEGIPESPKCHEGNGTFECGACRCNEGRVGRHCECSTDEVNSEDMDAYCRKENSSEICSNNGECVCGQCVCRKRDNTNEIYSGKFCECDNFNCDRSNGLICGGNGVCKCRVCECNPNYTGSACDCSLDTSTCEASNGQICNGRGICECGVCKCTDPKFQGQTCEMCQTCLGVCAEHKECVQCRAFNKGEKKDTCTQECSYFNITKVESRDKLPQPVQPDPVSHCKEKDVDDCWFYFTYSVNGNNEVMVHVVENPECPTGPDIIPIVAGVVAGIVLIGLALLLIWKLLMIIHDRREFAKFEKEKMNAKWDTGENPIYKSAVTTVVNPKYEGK
Sequence of Integrin beta-1 (Homo sapiens) + Integrin alpha-4 (Homo sapiens) (P13612 whole entry, looked up): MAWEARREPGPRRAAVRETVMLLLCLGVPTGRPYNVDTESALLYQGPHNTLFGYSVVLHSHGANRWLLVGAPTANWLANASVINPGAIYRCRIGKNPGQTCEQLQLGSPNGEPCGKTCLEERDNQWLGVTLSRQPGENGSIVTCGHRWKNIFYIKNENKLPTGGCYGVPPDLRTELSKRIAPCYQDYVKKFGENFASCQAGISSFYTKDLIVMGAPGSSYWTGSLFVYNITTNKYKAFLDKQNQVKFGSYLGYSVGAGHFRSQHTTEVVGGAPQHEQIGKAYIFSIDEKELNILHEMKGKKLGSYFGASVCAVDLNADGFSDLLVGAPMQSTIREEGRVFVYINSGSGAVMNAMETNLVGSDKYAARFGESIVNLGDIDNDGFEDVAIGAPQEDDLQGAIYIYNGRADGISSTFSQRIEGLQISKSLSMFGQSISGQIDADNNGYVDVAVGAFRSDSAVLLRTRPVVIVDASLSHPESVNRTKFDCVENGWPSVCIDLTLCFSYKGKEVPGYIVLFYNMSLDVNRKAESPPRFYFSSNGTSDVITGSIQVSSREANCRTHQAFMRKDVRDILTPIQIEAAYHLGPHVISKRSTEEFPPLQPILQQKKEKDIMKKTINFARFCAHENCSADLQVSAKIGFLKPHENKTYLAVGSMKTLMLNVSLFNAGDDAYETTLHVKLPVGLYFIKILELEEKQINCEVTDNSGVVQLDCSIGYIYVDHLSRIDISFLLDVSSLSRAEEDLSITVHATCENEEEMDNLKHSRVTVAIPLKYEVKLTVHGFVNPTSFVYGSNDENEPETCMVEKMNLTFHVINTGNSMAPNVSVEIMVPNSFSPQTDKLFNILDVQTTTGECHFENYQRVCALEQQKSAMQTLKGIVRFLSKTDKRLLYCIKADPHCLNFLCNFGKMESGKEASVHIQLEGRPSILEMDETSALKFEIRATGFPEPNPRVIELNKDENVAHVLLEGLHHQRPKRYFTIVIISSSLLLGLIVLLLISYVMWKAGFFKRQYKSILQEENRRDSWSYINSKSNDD
Assay [8] can be described thus: superoxide lowering in aged yeast cells, pilot screen, validation compound set (AID 2706;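 active = superoxide response below 65% of plate, a cut near 3 SD across the whole screen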;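 also: yeast exposed to compound for one week at 30 degrees C before staining; 100% = mean of all compound wells on the same plate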). Particulars: S. cerevisiae aging, superoxide DHE fluorescence; at 10 µM; stronger effect = lower value.
For assay [9], the target named is Beta-adrenergic receptor kinase 1 (Homo sapiens) (UniProt P25098). Description: GRK2 binders displacing RNA aptamer, biochemical, validation, human GRK2, bead flow cytometry (AID 488806). The note with it: bead-bound GRK2, FAM-aptamer displacement, at 10 µM, stronger effect = higher value.
Sequence of Beta-adrenergic receptor kinase 1 (Homo sapiens) (P25098 whole entry, looked up): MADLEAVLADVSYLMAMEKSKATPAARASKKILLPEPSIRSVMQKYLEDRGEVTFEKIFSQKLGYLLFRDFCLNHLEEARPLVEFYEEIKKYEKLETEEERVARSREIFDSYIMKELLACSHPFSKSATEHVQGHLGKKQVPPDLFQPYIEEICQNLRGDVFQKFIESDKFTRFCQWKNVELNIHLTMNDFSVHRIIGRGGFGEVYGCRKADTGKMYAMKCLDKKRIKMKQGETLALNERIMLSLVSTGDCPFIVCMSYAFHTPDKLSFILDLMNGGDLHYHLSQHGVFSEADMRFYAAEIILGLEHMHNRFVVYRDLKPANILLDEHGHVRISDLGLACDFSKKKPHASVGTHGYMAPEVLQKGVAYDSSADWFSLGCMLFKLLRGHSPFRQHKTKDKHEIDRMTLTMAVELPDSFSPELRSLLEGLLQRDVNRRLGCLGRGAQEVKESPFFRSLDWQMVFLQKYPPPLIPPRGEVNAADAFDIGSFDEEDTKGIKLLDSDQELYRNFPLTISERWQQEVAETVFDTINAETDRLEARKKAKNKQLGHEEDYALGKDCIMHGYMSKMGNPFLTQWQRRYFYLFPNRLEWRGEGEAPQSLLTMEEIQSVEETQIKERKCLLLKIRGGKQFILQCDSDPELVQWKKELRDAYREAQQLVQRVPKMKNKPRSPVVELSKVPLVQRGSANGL
For assay [10], the target named is Beta-2 adrenergic receptor (Homo sapiens) (UniProt P07550). Nature of the assay: beta2AR agonists driving receptor internalization, pilot screen, cell-based, FAP fluorogen, flow cytometry, validation set (AID 504459;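 active = percent response above 42, roughly 3 SD of non-fluorescent test compounds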;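 also: agonist-driven loss of surface beta2AR via internalization measured by FAP dye flow cytometry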). The note with it: Am2.2-beta2AR cells, FAP surface receptor flow cytometry; at 10 µM; stronger effect = higher value.
Sequence of Beta-2 adrenergic receptor (Homo sapiens) (P07550 whole entry, looked up): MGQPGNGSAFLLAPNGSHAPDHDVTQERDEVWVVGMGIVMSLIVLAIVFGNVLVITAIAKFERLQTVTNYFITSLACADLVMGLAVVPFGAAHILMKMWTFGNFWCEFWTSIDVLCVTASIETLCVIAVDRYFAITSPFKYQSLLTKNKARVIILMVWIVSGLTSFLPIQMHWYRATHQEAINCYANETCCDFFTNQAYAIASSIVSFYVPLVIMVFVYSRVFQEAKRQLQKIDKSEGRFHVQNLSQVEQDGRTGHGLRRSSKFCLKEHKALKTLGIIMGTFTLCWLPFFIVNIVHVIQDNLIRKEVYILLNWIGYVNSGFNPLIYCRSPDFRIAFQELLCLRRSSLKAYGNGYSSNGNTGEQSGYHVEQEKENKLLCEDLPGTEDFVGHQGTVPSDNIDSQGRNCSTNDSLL
In assay [11] the target is AP-2 complex subunit beta (Homo sapiens) (UniProt P63010). Nature of the assay: inhibitors of arrestin peptide binding to AP2, pilot screen, biochemical, validation set, GST-AP2 beads, flow cytometry (AID 504541;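 active = inhibition above 54%, about 3 SD of non-fluorescent compounds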;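 also: AP2 carries R879A mutation and is captured from E. coli lysate; bead-bound FITC arrestin peptide fluorescence measuring arrestin peptide binding to AP2; 0% = DMSO wells and 100% = excess unlabeled arrestin peptide control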). The note with it: FITC arrestin peptide, at 10 µM, stronger effect = higher value, AP2 beta2 appendage fragment, R879A mutant.
Sequence of AP-2 complex subunit beta (Homo sapiens) (P63010 whole entry, looked up, the tested form may be a part, one chain of several): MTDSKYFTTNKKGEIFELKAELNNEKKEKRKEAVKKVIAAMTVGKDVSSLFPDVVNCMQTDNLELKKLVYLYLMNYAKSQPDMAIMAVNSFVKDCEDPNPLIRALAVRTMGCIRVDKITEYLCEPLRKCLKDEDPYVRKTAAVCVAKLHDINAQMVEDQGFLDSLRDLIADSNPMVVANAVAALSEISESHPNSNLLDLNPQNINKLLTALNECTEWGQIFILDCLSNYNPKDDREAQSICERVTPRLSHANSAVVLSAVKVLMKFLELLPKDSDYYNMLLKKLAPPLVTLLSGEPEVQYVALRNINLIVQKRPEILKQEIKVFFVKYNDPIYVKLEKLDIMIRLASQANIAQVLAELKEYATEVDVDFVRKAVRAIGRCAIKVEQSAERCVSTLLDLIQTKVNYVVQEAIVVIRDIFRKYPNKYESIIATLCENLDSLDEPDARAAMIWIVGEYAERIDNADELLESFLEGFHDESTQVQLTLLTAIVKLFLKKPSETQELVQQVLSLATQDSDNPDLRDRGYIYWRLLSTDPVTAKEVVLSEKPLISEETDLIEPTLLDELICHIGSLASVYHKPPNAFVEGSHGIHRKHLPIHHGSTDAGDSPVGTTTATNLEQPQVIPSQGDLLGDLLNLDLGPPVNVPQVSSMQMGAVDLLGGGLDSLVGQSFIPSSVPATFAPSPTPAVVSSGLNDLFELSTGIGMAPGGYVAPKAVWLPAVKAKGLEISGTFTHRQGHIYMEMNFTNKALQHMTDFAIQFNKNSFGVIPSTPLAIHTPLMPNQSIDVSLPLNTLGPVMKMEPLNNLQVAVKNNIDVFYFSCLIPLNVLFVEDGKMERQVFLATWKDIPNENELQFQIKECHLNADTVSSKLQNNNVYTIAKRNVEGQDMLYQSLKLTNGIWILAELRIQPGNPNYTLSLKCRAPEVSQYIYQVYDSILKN
Assay [12] can be described thus: yeast V-ATPase proton transport modulators, S. cerevisiae, pHLuorin, HTS validation (AID 504600; in the data active = response above about 15%;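 also: plate controls were DMSO for no effect and reference compound for full effect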). The note with it: S. cerevisiae pHLuorin cytosolic pH, at 10 µM, stronger effect = higher value.
For assay [13], the system named is anti-desmoglein-3 scFv antibody binding to human DSG3. Nature of the assay: inhibitors of anti-DSG3 scFv binding to DSG3, pilot screen, biochemical, validation compound set, bead-based, flow cytometry (AID 588368;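 active = binding below the plate cutoff, the plate median minus 3 SD, with a reading above zero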;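 also: signal is the median channel fluorescence of bead-bound GFP antibody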). Particulars: Protein G beads, DSG3-Fc, scFv-GFP binding, at 10 µM, stronger effect = lower value.
The nature of assay [14]: inhibitors of fungal efflux pumps CDR1, CDR2, MDR1, pilot screen, validation compound set, multiplex, phenotypic (AID 588506;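 active = efflux inhibition above 0.42, the validation set average plus 4 SD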;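 also: Nile Red retained in cells so higher fluorescence means more efflux inhibition; 0 = negative control wells and 1 = enniatin B 25 µM full block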). Particulars: S. cerevisiae pump-expressing triplex, Nile Red efflux flow cytometry; at 10 µM; stronger effect = higher value; the pumps come from Candida albicans.
The target of assay [15] is ATP-binding cassette sub-family B member 6 (Homo sapiens) (UniProt Q9NP58). Description: ABCB6 transporter inhibitors, pilot screen, K562-ABCB6 cells, flow cytometry, validation set (AID 588550;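 active = inhibition above the screen-wide mean plus 3 SD, about 51%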;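 also: 0% = DMSO wells and 100% = benzethonium chloride 70 µM positive control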). The note with it: K562-ABCB6 porphyrin accumulation, 1 h, at 10 µM, stronger effect = higher value.
Sequence of ATP-binding cassette sub-family B member 6 (Homo sapiens) (Q9NP58 whole entry, looked up): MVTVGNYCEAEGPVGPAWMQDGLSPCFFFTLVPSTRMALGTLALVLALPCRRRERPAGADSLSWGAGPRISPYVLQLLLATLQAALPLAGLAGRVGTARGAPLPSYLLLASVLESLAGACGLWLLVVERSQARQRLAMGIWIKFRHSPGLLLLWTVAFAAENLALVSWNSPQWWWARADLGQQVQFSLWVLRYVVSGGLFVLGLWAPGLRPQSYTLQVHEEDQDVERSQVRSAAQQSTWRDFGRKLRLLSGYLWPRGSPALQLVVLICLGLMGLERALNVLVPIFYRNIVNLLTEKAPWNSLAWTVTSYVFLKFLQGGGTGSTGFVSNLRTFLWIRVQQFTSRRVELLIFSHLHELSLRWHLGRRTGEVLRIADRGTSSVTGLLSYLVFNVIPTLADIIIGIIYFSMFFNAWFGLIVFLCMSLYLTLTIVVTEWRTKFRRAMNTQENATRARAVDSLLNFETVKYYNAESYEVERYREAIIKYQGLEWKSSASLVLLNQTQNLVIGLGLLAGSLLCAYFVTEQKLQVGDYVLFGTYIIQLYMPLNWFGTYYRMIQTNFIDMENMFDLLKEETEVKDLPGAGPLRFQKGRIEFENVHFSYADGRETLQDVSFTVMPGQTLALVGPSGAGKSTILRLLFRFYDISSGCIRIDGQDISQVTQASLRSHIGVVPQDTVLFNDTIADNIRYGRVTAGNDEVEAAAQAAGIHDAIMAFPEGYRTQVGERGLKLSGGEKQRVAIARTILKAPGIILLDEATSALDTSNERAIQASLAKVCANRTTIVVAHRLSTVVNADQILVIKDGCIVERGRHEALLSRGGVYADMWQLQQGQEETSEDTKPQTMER
The nature of assay [16]: promoters of myeloid differentiation in arrested cells, primary screen, cell-based, GFP/MAC1 double positive, flow cytometry, validation set (AID 588685;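 active = differentiation response of at least 50%, scaled between solvent and reference control, from cells with both markers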;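 also: compound exposure lasts four days before antibody staining and flow analysis; 0% = DMSO wells and 100% = 5 µM fulvestrant positive control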). Particulars: ER-HoxA9 marrow cells, stronger effect = higher value, normalized: vehicle 0, fulvestrant 100.

The values below come from PubChem BioAssay.

Inconclusive results are not listed. Activity calls are given as the source filed them.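 The calls were made as follows, unless noted: active = aptamer binding inhibition above 30%, about 3 SD of noise from non-fluorescent compounds; inactive = inhibition at or below 30%.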

The term inhibition denotes the change of the read-out against control, counted positive when it falls. Regarding `NC(=O)c1ncn([C@@H]2O[C@H](CO)[C@@H](O)[C@H]2O)c1O`, the percent of DMSO control GFP in assay [1] was 101% (inactive). Also, the GFP response vs DMSO in assay [2] was 103% (inactive); in [4], 108% (inactive). Besides, in assay [3], the percent response of DMSO control is 96.7% (inactive). In addition, the GFP response, % of DMSO in assay [5] was 98% (inactive). For the same molecule, the double positive events in [6] was determined as 55.9%. For the same molecule, in assay [6], the vesicle binding response is 164% (inactive). The inhibition is -16.8% (inactive) in assay [7], -16.1% (inactive) in assay [11] and 3% (inactive) in [15]. In addition, the superoxide response (% of plate) in assay [8] is 109% (inactive). Moreover, the aptamer binding inhibition in [9] was 1% (inactive). Besides, the response in [10] was 3.75% (inactive); in [12], -4.18% (inactive). Besides, the binding (% of control) in assay [13] was 98.7% (inactive). In addition, the efflux inhibition (fraction of control) in assay [14] is -0.21 (inactive). Also, the differentiation response in assay [16] is -15.2% (inactive).
On to `Cc1c(OCC(F)(F)F)ccnc1CS(=O)c1nc2ccccc2[nH]1` (stereo not given), for which, in [1], the percent of DMSO control GFP is 95.1% (inactive). Moreover, the GFP response vs DMSO is 101% (inactive) in [2] and 119% (inactive) in [4]. Moreover, the percent response of DMSO control in assay [3] was 97% (inactive). For the same molecule, in [5], the GFP response, % of DMSO was 118% (inactive). In [6], this molecule came in with a double positive events of 58.8%. For the same molecule, the vesicle binding response in assay [6] was 153% (inactive). Further, the inhibition in [7] was -64.1% (inactive); in assay [11], -4.09% (inactive); in assay [15] it was -6% (inactive). Moreover, the superoxide response (% of plate) in assay [8] was 111% (inactive). In addition, in assay [9], the aptamer binding inhibition was 1% (inactive). The figures for the response in [10] and in assay [12] were 24.6% (inactive) and -4.18% (inactive), respectively. The binding (% of control) in assay [13] was 106% (inactive). Moreover, the efflux inhibition (fraction of control) in assay [14] is 0.04 (inactive). Besides, the differentiation response in assay [16] is -4% (inactive).
In the case of `CC(N=C(NC#N)Nc1ccncc1)C(C)(C)C` (stereo not given), in [1], the percent of DMSO control GFP is 102% (inactive). The values for the GFP response vs DMSO in assay [2] and in assay [4] were 103% (inactive) and 99.1% (inactive), respectively. Further, in assay [3], the percent response of DMSO control was 103% (inactive). Moreover, the GFP response, % of DMSO in assay [5] was 100% (inactive). The double positive events in assay [6] worked out at 59.1%. The vesicle binding response in [6] is 97.4% (inactive). Also, the results for the inhibition in assay [7], in [11] and in [15] were 5.61% (inactive), 0.53% (inactive) and -10% (inactive), respectively. Moreover, in assay [8], the superoxide response (% of plate) is 104% (inactive). In assay [9], the aptamer binding inhibition was 3% (inactive). Moreover, the response in [10] is -2.47% (inactive); in assay [12], -9.1% (inactive). In addition, the binding (% of control) in assay [13] is 101% (inactive). Moreover, the efflux inhibition (fraction of control) in assay [14] was 0.09 (inactive). In [16], the differentiation response is -1.65% (inactive).
Take `COc1ccc(CCN2C(=O)CSC2c2ccc(OC)c(OC)c2)cc1OC` (stereo not given): the percent of DMSO control GFP in [1] was 102% (inactive). Moreover, the GFP response vs DMSO was 118% (inactive) in assay [2] and 104% (inactive) in assay [4]. Also, the percent response of DMSO control in [3] is 87.2% (inactive). The GFP response, % of DMSO in assay [5] was 95.7% (inactive). The same molecule came in with a double positive events in assay [6] of 63.2%. Also, the vesicle binding response in assay [6] is 184% (inactive). Moreover, the inhibition in assay [7] was 9.13% (inactive); in assay [11], 8.66% (inactive); in [15] it was 1% (inactive). Further, in assay [8], the superoxide response (% of plate) is 104% (inactive). For the same molecule, in assay [9], the aptamer binding inhibition was 2% (inactive). Further, the response in [10] is -12.9% (inactive); in assay [12] it was -1.47% (inactive). For the same molecule, the binding (% of control) in assay [13] is 100% (inactive). Besides, in assay [14], the efflux inhibition (fraction of control) is 0.05 (inactive). In addition, in assay [16], the differentiation response is 21.6% (inactive).
Regarding `CC(C)(C)n1c(=O)[nH]c2c(c1=O)CCC2`, the percent of DMSO control GFP in assay [1] is 105% (inactive). Moreover, the GFP response vs DMSO in assay [2] is 103% (inactive); in assay [4], 113% (inactive). For the same molecule, the percent response of DMSO control in assay [3] is 98.3% (inactive). In addition, the GFP response, % of DMSO in assay [5] was 110% (inactive). In addition, the double positive events in [6] was determined as 61.8%. For the same molecule, the vesicle binding response in assay [6] is 205% (inactive). Further, the figures for the inhibition in assay [7], in [11] and in [15] were 8.25% (inactive), 66.2% (active) and -3% (inactive), respectively. Further, in [8], the superoxide response (% of plate) was 98.5% (inactive). Moreover, the aptamer binding inhibition in assay [9] was 0% (inactive). The figures for the response in assay [10] and in [12] were -17.6% (inactive) and 7.46% (inactive), respectively. In addition, the binding (% of control) in [13] is 100% (inactive). Moreover, the efflux inhibition (fraction of control) in assay [14] was 0.08 (inactive). Also, in assay [16], the differentiation response is -12.9% (inactive).
